Inconclusive results are not listed. The source made the active and inactive calls. Calls follow the shape of the dose curve; as a rule, active = well fitted curve in the direction sought with a large enough effect in the repeat runs; inconclusive = weak or mixed curves; inactive = no such curve, though single readings can be large; an effect the other way counts as inactive or inconclusive.
Key:
[1] = A CellTox Green Cytotoxicity Assay to monitor cytotoxicity in HEK293 cells - 40 hour (AID 1224871); also: nearly all actives have a fitted effect of over 45% in size
Procedure, shortened: (§1)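 Real-time, in one plate: 600 HEK293 cells/well with dead-cell DNA dye, pinned compound after 5 h, 37 C incubation over 40 h; viable cells give no appreciable fluorescence.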

[2] = qHTS RealTime-Glo MT Cell Viability Assay in HEK293 cells - 16 hour (AID 1224872); also: top concentration of the series differs between compounds; nearly all actives have a fitted effect of over 50% in size
Procedure, shortened: (§2)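 Reads taken at 0, 8, 16, 24, 32 and 40 h from the same wells. HEK293 cells (600/well) carried RealTime-Glo reagents from seeding, with compound added after a 5 h settle at 37 C.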

[3] = qHTS RealTime-Glo MT Cell Viability Assay in HepG2 cells - 8 hour (AID 1224873); also: nearly all actives have a fitted effect of over 55% in size
Procedure, shortened: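 HepG2 cells (600/well) mixed with RealTime-Glo MT reagent, settled 5 h at 37 C/5% CO2 before compound addition. Nonlytic NanoLuc luminescence from viable-cell prosubstrate reduction read repeatedly during 40 h treatment at 37 C.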

[4] = qHTS RealTime-Glo MT Cell Viability Assay in HEK293 cells - 40 hour (AID 1224874); settings: RealTime-Glo luminescence; max response: hits give low values; also: nearly all actives have a fitted effect of over 50% in size
Procedure, shortened: (§3)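 Kinetic, non-lysing viability readout. Seed HEK293 (600/well) with reagent, incubate 5 h at 37 C/5% CO2, pin 23 nL compound in DMSO, incubate at 37 C, read luminescence at 0, 8, 16, 24, 32, 40 h.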

[5] = A CellTox Green Cytotoxicity Assay to monitor cytotoxicity in HEK293 cells - 24 hour (AID 1224875); also: series mostly up to about 77 µM; nearly all actives have a fitted effect of over 45% in size
Procedure, shortened: as §1

[6] = A CellTox Green Cytotoxicity Assay to monitor cytotoxicity in HepG2 cells - 16 hour (AID 1224876); also: nearly all actives have a fitted effect of over 45% in size
Procedure, shortened: (§4)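 Cytotoxicity was tracked as dead-cell DNA fluorescence in HepG2 cells treated with test compounds at 37 C; each time-point value comes from one kinetic series spanning 0, 8, 16, 24, 32 and 40 h.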

[7] = qHTS RealTime-Glo MT Cell Viability Assay in HepG2 cells - 32 hour (AID 1224877); also: nearly all actives have a fitted effect of over 55% in size
Procedure, shortened: (§5)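 HepG2 suspension premixed with RealTime-Glo reagents is plated at 600 cells per well and left 5 h at 37 C/5% CO2. Compounds in DMSO then go in, and bioluminescence reflecting viable cell number is recorded over 40 h.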

[8] = A CellTox Green Cytotoxicity Assay to monitor cytotoxicity in HepG2 cells - 24 hour (AID 1224878); also: nearly all actives have a fitted effect of over 45% in size
Procedure, shortened: as §4

[9] = A CellTox Green Cytotoxicity Assay to monitor cytotoxicity in HepG2 cells - 40 hour (AID 1224879); also: nearly all actives have a fitted effect of over 40% in size
Procedure, shortened: as §4

[10] = qHTS RealTime-Glo MT Cell Viability Assay in HEK293 cells - 0 hour (AID 1224880)
Procedure, shortened: as §3

[11] = A CellTox Green Cytotoxicity Assay to monitor cytotoxicity in HEK293 cells - 32 hour (AID 1224881); also: nearly all actives have a fitted effect of over 40% in size
Procedure, shortened: as §1

[12] = A CellTox Green Cytotoxicity Assay to monitor cytotoxicity in HepG2 cells - 0 hour (AID 1224882); also: nearly all actives have a fitted effect of over 35% in size
Procedure, shortened: as §4

[13] = A CellTox Green Cytotoxicity Assay to monitor cytotoxicity in HepG2 cells - 32 hour (AID 1224883); also: nearly all actives have a fitted effect of over 50% in size
Procedure, shortened: as §4

[14] = A CellTox Green Cytotoxicity Assay to monitor cytotoxicity in HEK293 cells - 8 hour (AID 1224884); also: nearly all actives have a fitted effect of over 35% in size
Procedure, shortened: as §1

[15] = qHTS RealTime-Glo MT Cell Viability Assay in HepG2 cells - 16 hour (AID 1224885); also: nearly all actives have a fitted effect of over 50% in size
Procedure, shortened: as §5

[16] = qHTS RealTime-Glo MT Cell Viability Assay in HEK293 cells - 8 hour (AID 1224887)
Procedure, shortened: as §3

[17] = A CellTox Green Cytotoxicity Assay to monitor cytotoxicity in HEK293 cells - 16 hour (AID 1224888); also: nearly all actives have a fitted effect of over 35% in size
Procedure, shortened: as §1

[18] = qHTS RealTime-Glo MT Cell Viability Assay in HepG2 cells - 0 hour (AID 1224889); also: nearly all actives have a fitted effect of over 50% in size
Procedure, shortened: as §5

[19] = A CellTox Green Cytotoxicity Assay to monitor cytotoxicity in HepG2 cells - 8 hour (AID 1224890); also: nearly all actives have a fitted effect of over 45% in size
Procedure, shortened: as §4

[20] = qHTS RealTime-Glo MT Cell Viability Assay in HEK293 cells - 24 hour (AID 1224886)
Procedure, shortened: as §2
% is scaled to controls: 0 for no effect and ±100 for the full control effect.

NCCNC(=O)c1ccc(Cl)cn1
inactive: Potency [1] | Potency [2] | outcome [3] | max response [4] 0.469% | Potency [5] | Potency [6] | Potency [7] | Potency [8] | Potency [9] | outcome [10] | Potency [11] | Potency [12] | Potency [13] | Potency [14] | outcome [15] | Potency [16] | Potency [17] | Potency [18] | Potency [19]

CC(=O)O[C@H](CC(=O)[O-])C[N+](C)(C)C
inactive: Potency [1] | Potency [2] | outcome [3] | max response [4] 4.27% | Potency [5] | Potency [6] | Potency [7] | Potency [8] | Potency [9] | outcome [10] | Potency [11] | Potency [12] | Potency [13] | outcome [15] | Potency [16] | Potency [17] | Potency [18] | Potency [19]

Nc1cc(C(Cl)=C(Cl)Cl)c(S(N)(=O)=O)cc1S(N)(=O)=O
inactive: Potency [1] | Potency [2] | outcome [3] | max response [4] -0.745% | Potency [5] | Potency [6] | Potency [7] | Potency [8] | Potency [9] | outcome [10] | Potency [11] | Potency [12] | Potency [13] | Potency [14] | outcome [15] | Potency [18] | Potency [19]

NC(=S)Nc1cccc2ccccc12
inactive: cytotoxicity increase [1] 0.339% [at 6.97 µM] | activity change, negative = cytotoxicity [2] 14.8% [at 6.97 µM] | viability change, negative = cytotoxic [3] 2.4% [at 6.97 µM] | max response [4] 16.5% | activity change [5] 0.127% [at 6.97 µM, hits give high values] | cytotoxicity increase [6] 1.42% [at 6.97 µM] | activity change, negative = cytotoxic [7] -0.0723% [at 6.97 µM] | cytotoxicity [8] -1.06% [at 6.97 µM] | cytotoxicity increase [9] 2.43% [at 6.97 µM] | activity change, negative = cytotoxicity [10] 29.3% [at 6.97 µM] | cytotoxicity increase [11] -1.04% [at 6.97 µM] | cytotoxicity [12] 5.93% [at 6.97 µM] | cytotoxicity increase [14] 15.1% [at 6.97 µM] | activity change, negative = cytotoxic [15] -0.289% [at 6.97 µM] | activity change, negative = cytotoxicity [20] 15.9% [at 6.97 µM] | activity change [17] 0.057% [at 6.97 µM, hits give high values] | activity change, negative = cytotoxicity [18] 6.18% [at 6.97 µM] | cytotoxicity increase [19] 0.879% [at 6.97 µM]

CC(C)[C@H](N)C(=O)OCCOCn1cnc2c(=O)[nH]c(N)nc21
inactive: Potency [1] | Potency [2] | outcome [3] | max response [4] 9.28% | Potency [5] | Potency [6] | Potency [7] | Potency [8] | Potency [9] | outcome [10] | Potency [11] | Potency [12] | Potency [14] | outcome [15] | Potency [20] | Potency [16] | Potency [18] | Potency [19]

CCO[Si](C)(OCC)OCC
inactive: Potency [1] | Potency [2] | outcome [3] | max response [4] 3.57% | Potency [5] | Potency [6] | Potency [7] | Potency [8] | Potency [9] | outcome [10] | Potency [11] | Potency [12] | Potency [13] | outcome [15] | Potency [20] | Potency [17] | Potency [18] | Potency [19]

CCCCCCCCCCC1CO1 (stereo not given)
inactive: Potency [1] | Potency [2] | outcome [3] | max response [4] 6.25% | Potency [5] | Potency [6] | Potency [7] | Potency [8] | Potency [9] | outcome [10] | Potency [11] | Potency [12] | Potency [14] | outcome [15] | Potency [20] | Potency [18]

COc1cc(C)cc(O)c1
inactive: Potency [1] | Potency [2] | outcome [3] | max response [4] -14.5% | Potency [5] | Potency [6] | Potency [7] | Potency [8] | Potency [9] | outcome [10] | Potency [11] | Potency [12] | Potency [13] | outcome [15] | Potency [16] | Potency [17] | Potency [18] | Potency [19]

C=CCn1c(=O)n([C@@H]2O[C@H](CO)[C@@H](O)[C@H]2O)c2nc(N)[nH]c(=O)c21
inactive: Potency [1] | Potency [2] | outcome [3] | max response [4] 3.44% | Potency [5] | Potency [6] | Potency [7] | Potency [8] | Potency [9] | outcome [10] | Potency [11] | Potency [12] | Potency [14] | outcome [15] | Potency [20] | Potency [16] | Potency [18]

O=C(O)c1ccccc1-c1ccc(C(F)(F)F)cc1
inactive: Potency [1] | Potency [2] | outcome [3] | max response [4] 7.22% | Potency [5] | Potency [6] | Potency [7] | Potency [8] | Potency [9] | outcome [10] | Potency [11] | Potency [12] | Potency [13] | outcome [15] | Potency [20] | Potency [16] | Potency [18] | Potency [19]

C(=C(c1ccccc1)c1ccccc1)c1ccccc1
inactive: Potency [1] | Potency [2] | outcome [3] | max response [4] 7.28% | Potency [5] | Potency [6] | Potency [7] | Potency [8] | Potency [9] | outcome [10] | Potency [11] | Potency [12] | Potency [13] | Potency [14] | outcome [15] | Potency [18]

CN(C)CCn1nnnc1SCC1=C(C(=O)O)N2C(=O)[C@@H](NC(=O)Cc3csc(N)n3)[C@H]2SC1
inactive: Potency [1] | Potency [2] | outcome [3] | max response [4] 13.3% | Potency [5] | Potency [6] | Potency [7] | Potency [8] | Potency [9] | outcome [10] | Potency [11] | Potency [12] | Potency [13] | Potency [14] | outcome [15] | Potency [17] | Potency [18] | Potency [19]

CCCCCCCCCCCCCCC
inactive: Potency [1] | Potency [2] | outcome [3] | max response [4] 10.7% | Potency [5] | Potency [6] | Potency [7] | Potency [8] | Potency [9] | outcome [10] | Potency [11] | Potency [12] | Potency [13] | Potency [14] | outcome [15] | Potency [16] | Potency [17] | Potency [18] | Potency [19]

Source: PubChem BioAssay (Tox21)
